# M1 agonist = M1 muscarinic receptor agonists, primary screen, CHO-M1 cells, Fluo-4 calcium, agonist mode | Muscarinic acetylcholine receptor M1 | Fluo-4 calcium fluorescence; stronger effect = higher value | B-score at 10 µM | 64,000 tested, 3% active | AID 626, 2007;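 active = fluorescence rise, raw or as B-score row- and column-corrected plate score, outside the 99.7% band of its plate's samples, either direction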
# Her2 expr inh = inhibitors of Her2 protein expression, primary screen, SKBR-3 cells, AlphaScreen, 66K library | SKBR-3 HER2 protein level, 18-24 h; stronger effect = lower value | HER2 level % of control, % at 10 µM | 65,000 tested, 0.69% active | AID 645, 2007;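 active = HER2 level under 5% of the carrier-only control; inconclusive = no clear call, values can overlap the other calls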;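 note: lower value means stronger loss of Her2 protein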
# JNK3 blocker = JNK3 kinase activity inhibitors, primary screen, biochemical, human, purified enzyme | HTS | inhibition, % at 8 µM | 60,000 tested, 0.61% active | Mitogen-activated protein kinase 10 (Homo sapiens), P53779; in the data active = inhibition above about 17%
# FXIIa inh mix = human factor XIIa inhibitors, primary screen, biochemical, pooled compound mixtures, fluorogenic substrate | Coagulation factor XII (Homo sapiens), P00748 | purified FXIIa | inhibition, % at 5 µM | 62,000 tested, 0.2% active | AID 684, 2007
# M1 antagonist = antagonists of rat M1 muscarinic receptor | Muscarinic acetylcholine receptor M1 (Rattus norvegicus), P08482 | CHO-M1 cells, Fluo-4 calcium, ACh EC80 antagonist mode; stronger effect = lower value | B-score at 10 µM | 64,000 tested, 3.4% active;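 active = calcium fluorescence response, raw or row-and-column corrected B-score, differing from the plate sample mean either way at a set confidence level, mostly lower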
# Target sequence (P08482 whole entry, looked up): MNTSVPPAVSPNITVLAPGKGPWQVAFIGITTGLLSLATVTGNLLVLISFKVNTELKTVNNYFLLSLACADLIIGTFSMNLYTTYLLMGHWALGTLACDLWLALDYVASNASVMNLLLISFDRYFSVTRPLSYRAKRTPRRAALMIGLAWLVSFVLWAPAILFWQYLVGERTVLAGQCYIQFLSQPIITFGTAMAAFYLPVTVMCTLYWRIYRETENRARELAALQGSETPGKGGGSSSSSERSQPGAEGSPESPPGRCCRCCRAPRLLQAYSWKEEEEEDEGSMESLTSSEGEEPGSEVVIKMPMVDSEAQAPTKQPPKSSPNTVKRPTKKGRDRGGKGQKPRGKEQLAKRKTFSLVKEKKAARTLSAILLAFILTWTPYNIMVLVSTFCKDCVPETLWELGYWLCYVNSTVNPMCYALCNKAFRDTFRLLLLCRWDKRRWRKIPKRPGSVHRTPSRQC
# FXIa inh mix = FXIa protease inhibitors in compound pools, primary screen, biochemical, 10-compound mixtures. purified FXIa, fluorogenic substrate, pooled mixtures. Coagulation factor XI (Homo sapiens), P03951. inhibition, % at 5 µM. AID 680, 2007. 62,000 tested, 0.19% active;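 note: each value is inhibition by a whole ten-compound pool holding the compound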
# M1 ag confirm = rat M1 muscarinic receptor agonists, confirmation, CHO-M1 cells, Fluo-4 calcium, duplicate retest | AID 1488, 2009 | shares compounds with M1 agonist | fluorescence change (max-min) at 10 µM | 1,700 tested, 19% active | Fluo-4 calcium fluorescence, agonist mode; actives lie on both sides;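 active = fluorescence change differs from the solvent-only DMSO control mean at a set confidence level in both duplicate runs; inconclusive = differs from solvent-only control mean in just one of two runs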;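 note: an EC20 dose of acetylcholine follows compound addition during the same imaging run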
# M4 agonist ctr = agonist activity at rat M4 receptor, confirmation, counter-screen for M1 allosteric modulator project, cell-based, agonist mode. shares compounds with M1 agonist. CHO M4/Gqi5 cells, Fluo-4 calcium fluorescence; actives lie on both sides. fluorescence change (max-min) at 10 µM. 1,700 tested, 9% active;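 active = fluorescence change differing from the plate's solvent-only control wells at 99.7% confidence in both duplicates, whether higher or lower; inconclusive = differs from solvent controls in only one of two duplicates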
# A number is an active result; - = inactive; ? = inconclusive; . = no result shown. This is a sample that favours compounds with a hit; in the whole collection about 6.9% have one here. Cut-off read from the data, not from the text of the source, unless noted: active = inhibition above about 20% (passing the limit was not always enough); inactive = the rest.
SMILES,M1 agonist,Her2 expr inh,JNK3 blocker,FXIIa inh mix,M1 antagonist,FXIa inh mix,M1 ag confirm,M4 agonist ctr
CSc1nnnn1-c1cccc(O)c1,-,-,-,-,-,-,.,.
O=C(Cc1nc2ccccc2s1)c1ccc(O)cc1O,-1.8,-,-,-,-,-,-,-
COc1ccccc1Nc1nc(C2(C)CCC(=O)O2)cs1 (stereo not given),-,-,-,-,-,-,.,.
COC(=O)c1cc(Nc2ncnc3c2cnn3-c2ccccc2)cc(C(=O)OC)c1,-,-,-,-,-,-,.,.
COC(=O)c1ccc(OCC(=O)Nc2nn(-c3ccccc3)nc2C(N)=O)cc1,-,-,-,-,-,-,.,.
COc1ccc(OC)c(Nc2cc(C(=O)NCCCN3CCOCC3)c3ccccc3n2)c1,7.5,-,-,-,-,-,-26,-79
COC(=O)C1CCN(c2nc3ccccc3nc2C(C#N)C(=O)OCC(C)C)CC1 (stereo not given),-,-,-,-,-,-,.,.
Cc1c(C(=O)Nc2ccc(F)cc2)oc2ccc(S(=O)(=O)N3CCC4(CC3)OCCO4)cc12,4.7,-,-,-,-,-,-,-
CC(=O)c1ccc(OCC(O)CN2CCC(C)CC2)cc1 (stereo not given),-,-,-,-,-,-,.,.
Cc1ccc(C(=O)NCCn2cc(SCC(=O)Nc3nnc(C)s3)c3ccccc32)cc1,2.9,-,-,-,-,-,?,-
Cc1nc2ccccc2c2oc(C(=O)N3CCN(C4CCCCC4)CC3)cc12,2.43,-,-,-,-3.19,-,?,-
COc1ccccc1C(=O)NCCn1cc(SCC(=O)Nc2cc(C)on2)c2ccccc21,-,-,-,.,-,.,.,.
N#CC1=C(N)N(c2ccccc2Sc2ccccc2)C(=O)C1,-,-,-,-,-,-,.,.
COc1ccc(CCNC2CCN(C)CC2)cc1OC,-,-,-,-,-,-,.,.
CCc1c(C)nc2ncnn2c1NCCc1ccc(OC)cc1,4.77,-,-,-,-2.84,-,-,?
COC(=O)CCC(=O)c1oc2ccc(Br)cc2c1N,-,-,-,.,-,.,.,.
O=C(CCN1C(=O)C2CC=C(Cl)CC2C1=O)Nc1ccccc1O (stereo not given),-,-,-,-,-,-,.,.
O=c1[nH]c(Nc2ccccc2)cc2ccccc12,5.5,-,-,-,-,-,?,-
O=C(Nc1ccc2nc(-c3ccc(Br)o3)[nH]c2c1)c1cccs1,-,-,-,-,-,-,.,.
O=C(OCCNC(=O)c1ccc2ccccc2n1)c1cccnc1,3.22,-,.,-,-,-,?,-
CC(CC(=O)NCc1ccccc1)C1CCCO1 (stereo not given),-,-,-,-,-,-,.,.
O=C(CC1Sc2ncnn2C1=O)Nc1ccc(Br)cc1 (stereo not given),-,-,-,-,-,-,.,.
CCOc1ccccc1-c1nc(SCC(=O)O)n[nH]1,-,-,-,-,-,-,.,.
Cc1cn(-c2ccc(Br)cc2)[nH]c1=O,2.1,.,-,-,-,-,-,?
COc1cccc(C2=CC(c3ccccc3)n3ncnc3N2)c1 (stereo not given),32.9,-,-,.,-,.,159,148
SMILES,M1 agonist,Her2 expr inh,JNK3 blocker,FXIIa inh mix,M1 antagonist,FXIa inh mix,M1 ag confirm,M4 agonist ctr
O=C(NCCN1CCN(c2ccccc2F)CC1)c1cccn2c(=O)c3ccccc3nc12,6.71,-,-,-,-,-,-,-
Cc1onc(-c2ccccc2Cl)c1C(=O)Nc1cccc(-c2nc3ncccn3c2C)c1,3.3,-,.,-,-2.3,-,?,-
CCOC(=O)N1CCC(NCCNC(=O)c2cccs2)CC1,28,-,.,-,-2.6,-,256,?
Cc1cc(C)cc(NC2=NC3(CCCCC3)N=C(N)N2)c1,-,-,-,-,-,-,.,.
Cc1cc2c(N3CCCCC3C)ncnc2s1 (stereo not given),3.5,-,-,-,-,-,-,-
C/C(N)=C(/C#N)C(=O)CSc1nc2cc(Cl)ccc2s1,5.06,-,-,-,-,-,-,-
O=C(c1ccc(CS(=O)(=O)c2c(Cl)cccc2Cl)o1)N1CCN(c2ccccn2)CC1,3.36,-,-,-,-2.98,-,-,-
CC1(C)NC(=O)N(CC(O)CN2CCCCC2)C1=O (stereo not given),-,-,-,-,-,-,.,.
COC(=O)c1cc(NS(=O)(=O)c2ccc3c(c2)CCC(=O)N3)cc(C(=O)OC)c1,-,-,-,-,-,-,.,.
Cc1ccc(-c2nc(CSCC(=O)N3CCN(c4ccccn4)CC3)c(C)o2)cc1,5.6,-,-,-,-2.28,-,?,-
Cc1noc(C)c1COc1ccc(C(=O)OCc2nnc(-c3ccc(Cl)cc3)o2)cc1,-,-,-,-,-,-,.,.
CCOc1ccc(-n2c(Cc3ccccc3)nnc2SCc2c(C)noc2C)cc1,-,-,-,-,-,-,.,.
CC(C)COc1ccc(-c2nnc(-c3ccncc3)o2)cc1,-,-,-,-,-,-,.,.
Cc1ccc(-c2cn3cccnc3n2)cc1NC(=O)c1c(-c2ccccc2Cl)noc1C,-,-,.,-,-,-,.,.
CCOC(=O)c1cc2c(=O)n3cccc(C)c3nc2n(CCOC)c1=NC(=O)c1ccncc1,-,-,-,-,-,-,.,.
Clc1ccc(Cn2ncc3c(N4CCOCC4)ncnc32)cc1,4.57,-,-,-,-,-,?,-
Cc1cccn2c(=O)c3cc(C#N)c(=NC(=O)c4ccncc4)n(CCCOC(C)C)c3nc12,83,-,-,-,-,-,587,511
CC12CC(c3ccccc3O1)C(C(=O)NCc1ccccc1)C(=O)N2 (stereo not given),-,-,-,-,-,-,.,.
Cn1cccc1-c1nc2ccc(NC(=O)c3cccs3)cc2[nH]1,8.5,-,-,-,-,-,?,-
Cc1onc(-c2ccccc2Cl)c1C(=O)Nc1ccc(-c2cn3cccnc3n2)cc1,4.4,-,.,-,-,-,-,-
CCOc1ccc(S(=O)(=O)n2ccc(C)n2)c2ccccc12,13.3,-,-,-,-,-,-,-
CCOc1ccc(C2C=C(c3ccccc3)Nc3ncnn32)cc1 (stereo not given),24.6,-,-,.,-,.,202,-

# Screens: PubChem, several laboratories
